Assay results from PubChem BioAssay (NCI).
Compounds without any hit were thinned out: in the full panel of roughly 83,000, 20% have a hit.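 48-hour exposure, single concentration, 96-well plates; percent growth endpoint where 0 means no net growth. Active: below 10.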 Calls of active or inactive are those of the source.

The compounds below were run on HL-60(TB) leukemia (assay: NCI-60 one-dose screen, 48 h (100 = growth as untreated, 0 = no growth, -100 = all killed)). Settings: 10 µM unless noted.

SMILES | growth
COc1cc(C2NC(c3ccc(Cl)cc3)C(C)/C(=N/NC(N)=S)C2C)cc(OC)c1OC (centres undefined) | 79.9% (inactive)
CC(=O)OC[C@H]1O[C@H](OC(C)=O)[C@H](NC(=O)/C=C/CCl)[C@@H](OC(C)=O)[C@@H]1OC(C)=O | 96.4% (inactive)
COC(=O)CNC(=O)c1ccc(NC(=O)c2[nH]c(C)c(Cl)c2Cl)c(O[C@H]2CCNC2)c1 | 95.7% (inactive)
CCS(=O)(=O)Nc1cccc(Nc2c3cccc(C)c3nc3c(C)cccc23)c1OC | -16.4% (active)
COc1ccc2[nH]cc(-c3nc(-c4c[nH]c5ncccc45)cs3)c2c1 | 13.9% (inactive)
C=CC[n+]1c(/C=C/C=C2\N(C)c3ccccc3C2(C)C)sc2ccc(OC)cc21 | -21% (active)
C(=C\c1c[nH]c2ccccc12)/c1ccc2ccccc2n1 | 2.85% (active)
c1cc(OCCN2CCCCC2)cc(-c2n[nH]c3ccc(-c4ncn[nH]4)cc23)c1 | 39% (inactive)
Cc1onc(-c2ccccc2Cl)c1C(=O)Cl | 104% (inactive)
Cc1c2ncccc2nc2[nH]c3ccc(OCCN(C)C)cc3c12 | 15.9% (inactive)
C=CCN1C(=O)c2ccccc2C1=O | 101% (inactive)
CC1(C)C(=O)/C(=C\c2ccco2)C[C@]2(C)[C@H]3CC=C4[C@@H]5C[C@](C)(C(=O)O)CC[C@]5(C)CC[C@@]4(C)[C@]3(C)CC[C@@H]12 | -21.1% [100 µM] (active)
O=C1c2cc3c(cc2-c2c1c1ccc(F)cc1c(=O)n2C[C@H](O)[C@@H](O)[C@H](O)CO)OCO3 | -3.71% (active)
Cc1cc(N/N=C/c2nc(-c3ccc(Cl)cc3)oc2C)c2cc(Br)ccc2n1 | 59% (inactive)
CCOC(=O)[C@@H](C)C[C@H](Cc1ccccc1)NC(=O)c1csc([C@@H](C[C@H](C(C)C)N(C)C(=O)[C@@H](NC(=O)[C@H]2C[C@H](O[Si](C)(C)C(C)(C)C)CCN2C)C(C)C)OC(C)=O)n1 | -36.9% [9.25 µM] (active)
COC(=O)c1c2c(c[n+]([O-])c1C)C(=O)C(NCc1ccccc1)=CC2=O | -34.5% (active)
CC1(C)O[C@H]2OC3CCC(=O)CC3(O)[C@H]2O1 (some centres undefined) | 102% (inactive)
CCOC(=O)[C@@H]1[C@H](c2ccccc2)[C@H]([N+](=O)[O-])[C@H](c2cn(-c3ccccc3)nc2C)N1Cc1ccccc1 | 77.7% (inactive)
Cc1cc(N)c2cc(NC(=O)/C=C\c3ccccc3Cl)ccc2n1 | -29.3% (active)
CCNc1nc(C(F)(F)F)nc2c1sc(=S)n2-c1ccccc1 | 98.9% (inactive)

SMILES | growth
CSc1nn2c(-c3ccc4ccccc4c3)ccnc2c1C#N | 14.1% (inactive)
CCNC(=O)Oc1ccc[nH]c1=O | 94.1% (inactive)
CCCCCCCC/C=C\CCCCCCCCOc1ccccc1CC(=O)NCC[N+]1(C)CCCCC1 | -19.6% (active)
COC(=O)c1c2c(c(C)[n+]([O-])c1C)C(=O)C(NCCN1CCOCC1)=CC2=O | 52.4% (inactive)
O=C(CCl)c1ccc2c(c1)CCCC2 | 96.9% (inactive)
Nc1ccc(-c2csc(-n3[nH]c(=O)ccc3=O)n2)cc1 | 97.1% (inactive)
Cc1ncc(C#N)c(N)n1 | 109% (inactive)
O=C(NS(=O)(=O)c1ccccc1)n1cc(-c2ccncc2)c(-c2ccc(Cl)c(O)c2)n1 | 94% (inactive)
O=C(CS)Nc1ccc2ccccc2c1 | 120% (inactive)
c1ccc(COc2ccc(Nc3ncnc4c3cnn4-c3ccccc3)cc2)cc1 | 99.8% (inactive)
O=C(N/N=C/c1ccccc1O)C(=O)Nc1ccc(F)cc1 | 29.6% (inactive)
CCCS(=O)(=O)Nc1cccc(Nc2ncnc3cc(NC(=O)CCl)ccc23)c1Cl | -35.5% (active)
CN1C(=O)/C(=C/c2ccc(C(=O)Nc3ncc(Cc4cccc(Cl)c4)s3)cc2)SC1=S | 88.2% (inactive)
CCCCN(CC)CCCCCCCCCCN1CCCc2cc(OC)ccc21 | -54% (active)
COc1ccc2c(c1)cn1c3ccc(O)cc3nc(N)c21 | -15.8% (active)
N#C/C(=C\c1ccc(-c2ccccc2)o1)c1nc(-c2ccco2)cs1 | 99.3% (inactive)
C[C@@]1(C(=O)Nc2ccc(F)nc2)CCCN1c1nc(Nc2cc(C3CC3)[nH]n2)c2cccn2n1 | 9.68% (active)
CC(C)(C)Nc1c(-c2c3ccccc3cc3ccccc23)nc2ccccn12 | 74.4% (inactive)
Cc1cc(C)c(S(=O)(=O)N2CCN(c3cc4c(cc3F)c(=O)c(C(=O)O)cn4C3CC3)CC2)c(C)c1 | 8.72% (active)
